Assay outcomes: PubChem, National Center for Advancing Translational Sciences (NCATS)
An excerpt weighted towards active compounds, which were near 7.3% of everything screened.
NPC1 prom act – qHTS Assay for NPC1 Promoter Activators; 320,000 tested, 2.4% active; AID 485313, 2010; Huh7 NPC1 promoter luciferase reporter, 24 h; Potency, µM (series often up to 9.22 µM), inactives show at the top dose activation, most hits filed as activators; note: % of control where 0% means no effect; nearly all actives have a fitted effect of over 60% in size
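Huh7 reporter cells (NPC1 promoter driving luciferase) are dosed with compound for 24 h at 37 °C, 5% CO2; luciferase detection reagent is then added and luminescence measured after 10 min at ambient temperature.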
Luc counter – Counterscreen for Luciferase (Kinase-Glo TM) Inhibition; Luciferin 4-monooxygenase (Photuris pensylvanica), Q27757; Kinase-Glo luciferase, ATP luminescence, 8 min; Potency, µM (doses to about 38.3 µM), for the others: at the highest dose activity change, negative = inhibition, actives largely listed as inhibitors; 200,000 tested, 0.28% active; AID 1379, 2008; note: % is set by controls: 0 for no effect and ±100 for the full control effect; nearly all actives have a fitted effect of over 60% in size
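Substrate mix (final 50 mM imidazole pH 7.2, 50 mM KCl, 7 mM MgCl2, 10 uM ATP, 0.01% Tween 20, 0.05% BSA) plus pin-tool compound, then Kinase-Glo detection mix; 8 min ambient, luminescence read.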
SMN2 splice enh – qHTS Assay for Enhancers of SMN2 Splice Variant Expression | 210,000 tested, 2.8% active | HEK293 SMN2-luciferase splicing reporter, luminescence, 30-36 h | Potency, µM (doses to about 46.1 µM), for inactives: at the top dose activity change, positive = activation, most hits filed as activators; note: % of control where 0% means no effect; nearly all actives have a fitted effect of over 55% in size
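qHTS luciferase splicing reporter: luminescence rises when SMN2 exon 7 is included in transfected HEK293 cells. Compound exposure lasted 30-36 h at 37C, with 4.5 mM final sodium butyrate as control, followed by a ONE-Glo read.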
ELG1 genotox – qHTS screen for small molecules that induce genotoxicity in human embryonic kidney (HEK293T) cells expressing luciferase-tagged ELG1; HEK293T ELG1-luciferase reporter, luminescence, 16 h; Potency, µM (top dose mostly 46 µM), inactives show at the highest dose activity change, positive = activation, usual class: activators; 330,000 tested, 1.3% active; note: % of control where 0% means no effect; nearly all actives have a fitted effect of over 60% in size
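DMSO vehicle served as control against compound-treated ELG1-luciferase HEK293T cells; exposure lasted 16 hr at 37 °C and 5% CO2, followed by ONE-Glo luminescence detection after 30 min.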
FLuc modulator – qHTS profiling assay for firefly luciferase inhibitor/activator using purifed enzyme and Km concentrations of substrates (counterscreen for miR-21 project). Luciferin 4-monooxygenase (Photinus pyralis), P08659. purified FLuc, Km substrates, luminescence inhibition. Potency, µM (series often up to 57.5 µM), for inactives: at the highest dose activity change, negative = inhibition, actives largely listed as inhibitors. 360,000 tested, 6.9% active. AID 588342, 2011;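 note: plate controls were vehicle for no effect and reference inhibitor for full effect; nearly all actives have a fitted effect of over 55% in size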
Target sequence (P08659 whole entry, looked up): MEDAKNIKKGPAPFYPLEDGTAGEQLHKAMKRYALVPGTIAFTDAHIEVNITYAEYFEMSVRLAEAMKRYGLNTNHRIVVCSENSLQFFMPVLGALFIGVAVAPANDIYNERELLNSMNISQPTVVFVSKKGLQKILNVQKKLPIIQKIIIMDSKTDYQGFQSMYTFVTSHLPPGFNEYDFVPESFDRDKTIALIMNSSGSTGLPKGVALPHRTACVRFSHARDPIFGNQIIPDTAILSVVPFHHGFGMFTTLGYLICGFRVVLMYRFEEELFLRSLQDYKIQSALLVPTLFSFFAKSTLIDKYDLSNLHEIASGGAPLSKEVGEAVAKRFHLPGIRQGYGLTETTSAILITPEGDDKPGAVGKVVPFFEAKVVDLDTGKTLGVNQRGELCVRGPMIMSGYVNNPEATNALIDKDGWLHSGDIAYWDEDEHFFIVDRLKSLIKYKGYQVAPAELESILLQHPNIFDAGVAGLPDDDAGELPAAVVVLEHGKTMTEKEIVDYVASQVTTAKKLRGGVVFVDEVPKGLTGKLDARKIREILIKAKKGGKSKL
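Purified P. pyralis luciferase (10nM final) with 10uM D-luciferin and 10uM ATP (Km levels) in 50mM Tris acetate pH 7.5, 10mM Mg acetate, 0.01% Tween-20, 0.05% BSA; qHTS 6-point titration, ~60 µM downward; luminescence read.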
Rab9 promoter act – qHTS Assay for Rab9 Promoter Activators; Huh7 Rab9 promoter-luciferase reporter, luminescence, 24 h; Potency, µM (highest dose often 9.22 µM), without a hit: at the top dose activation, negative = inhibition, hits mostly activators; 320,000 tested, 2.8% active; AID 485297, 2010; note: % of control where 0% means no effect; nearly all actives have a fitted effect of over 60% in size
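Luminescence from Amplite-detected luciferase (10 minutes, ambient) reports Rab9 promoter activation. Before that, stable Rab9-luciferase Huh7 cells (1500/well, reduced-serum OP-MEM I plus 10% FBS) were exposed to compound for 24 hours at 37C.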
* hit, by the source's call; ? = inconclusive; · = no result shown; [ ] = another dose, or the depositor's remark. Calls come from the whole dose curve; as a rule, active = well fitted curve in the direction sought with a large enough effect; inconclusive = small, poorly fitted or top-dose-only effect, or another doubt; inactive = no such curve, though single readings can be large; an effect the other way counts as inactive or inconclusive. Potency is the fitted concentration of half-maximal effect.

SMILES | NPC1 prom act | Luc counter | SMN2 splice enh | ELG1 genotox | FLuc modulator | Rab9 promoter act
CC(C)(C)c1ccc(NC(=O)C2=CN3CCS(=O)(=O)N=C3C=C2)cc1 | 0% | · | · | 0% | 15µM* | 0%
O=C(NCCc1c[nH]c2ccccc12)c1ccc(Cl)cc1 | 1.8µM* | · | · | ? | 11µM* | 2.8µM*
Cc1nn(-c2ccc(N3CCCCC3)nn2)c(C)c1CCC(=O)NCc1ccc(OC(C)C)cc1 | · | · | · | · | -16% | ·
Cc1cccc(C(=O)Nc2ccc(OCc3cc(=O)n4ccc(C)cc4n3)cc2)c1 | · | · | · | · | -6% | ·
CCc1ccc(NC(=O)c2ccc(F)c(S(=O)(=O)NCCc3ccc(OC)c(OC)c3)c2)cc1 | · | · | · | · | 0% | ·
N#C/C(=C\c1ccccc1Cl)C(=O)Nc1ccccn1 | 2% | · | · | -1% | 19µM* | 1%
CCOC(=O)c1ccc(NC(=O)CSc2cn(CC(=O)N3CCCC3)c3ccccc23)cc1 | · | · | · | · | -10% | ·
CC(CN1CCCC1)OC(=O)c1ccc(Cl)cc1Cl (configuration not stated) | -4% | · | · | -1% | ? | 1%
O=C(COc1ccc([N+](=O)[O-])cc1)Nc1cccnc1 | -1% | -1% | · | -2% | -11% | 2%
CC(=O)c1ccc(S(=O)(=O)Nc2cccc(-c3ccc(N4CCCCC4)nn3)c2)cc1 | · | · | · | · | 1.5µM* | ·
Cc1ccnc2nc(NC(=O)c3ccccc3Cl)nn12 | · | · | 16% | · | -11% | ·
COC(=O)c1c(NC(=O)CN2CCOCC2)sc2c1CCC(C)C2 (configuration not stated) | 8% | -1% | -5% | 19% | 12µM* | 23%
COc1ccc(CNC(=O)c2ccc3ccccc3n2)cc1 | 14% | · | · | 13% | 27µM* | 15%
Fc1ccc(Nc2ccc3ccccc3n2)c(F)c1 | 0.4µM* | ? | 5µM* | 0.82µM* | 0.76µM* | 0.13µM*
Cc1ccc2c(=O)c(C(=O)c3ccccc3)cn(CC(=O)NCc3ccccc3)c2n1 | · | · | · | · | -2% | ·
N/C(=N\OC(=O)c1cc(-c2ccccc2)nc2ccccc12)c1ccccn1 | 10% | -4% | · | -8% | 9.5µM* | 14%
COc1cc(Cl)c(C)cc1NC(=O)c1ccc2c(c1)OCO2 | ? | · | · | 6% | -17% | ?
O=C(NC12CC3CC(CC(C3)C1)C2)c1ccc(COc2ccc(Cl)cc2[N+](=O)[O-])o1 | -2% | 0% | -28% | -8% | -6% | -3%
C/C(=N\NC(=O)c1cc2ccccc2cc1O)c1ccc(C)o1 | 27% | · | · | 0% | 9.5µM* | ?
COc1cc(/C=N/Nc2ccc(C(=O)O)cc2)cc(OC)c1OC | 1.6µM* | · | · | 16µM* | 11µM* | 2µM*
O/N=C/c1ccccc1OCc1ccc(Cl)cc1 | ? | 0% | -6% | 15% | 17µM* | ?
Cc1cc(-c2ccccc2)nc(N2CCC(C(=O)NCc3ccccc3Cl)CC2)n1 | 22% | 3% | 28µM* | ? | -15% | 14%
CCN(CC)CCNC(=O)c1cn(-c2ccccc2)nc1-c1cccs1 | -1% | 1% | 7% | 0% | -15% | -1%
Cc1ccc(/C=N/NC(=O)c2cc3c(ccc4ccccc43)o2)o1 | 5% | · | · | -4% | ? | 3%
Cc1nnc(SCC(=O)Nc2ccccc2)c2ccccc12 | 22% | · | · | -2% | 17µM* | 13%
SMILES | NPC1 prom act | Luc counter | SMN2 splice enh | ELG1 genotox | FLuc modulator | Rab9 promoter act
CC(C)OC(=O)[C@@H]1CC[C@H](C)[C@@H](CCCC=O)O1 | · | 5% | 4% | · | · | ·
NC(=O)c1ccsc1N | -1% | -4% | · | 0% | 0% | -4%
COc1ccc(C)cc1-n1c(SCC(=O)NCc2ccco2)nc2c([nH]c3ccccc32)c1=O | · | · | · | · | -6% | ·
O=C(O)c1cc(NC(=O)c2ccc(Cl)c([N+](=O)[O-])c2)cc(C(=O)O)c1 | -4% | 12% | -17% | ? | -5% | -11%
Cc1cc2c(C)nc(-c3ccccc3)nc2o1 | ? | 0% | 28µM* | 16µM* | 19µM* | ?
CC(C)n1cnc2cc(NCc3ccco3)ccc21 | ? | -1% | ? | 21% | 17µM* | ?
N#CC1CC(c2ccccc2)=NN1c1ccccc1[N+](=O)[O-] (configuration not stated) | ? | 5% | 22µM* | ? | 12µM* | 3.5µM*
CN(Cc1cccs1)C(=O)CCCc1c[nH]c2ccccc12 | 23% | -2% | ? | ? | 27µM* | 3.2µM*
COc1ccccc1OCc1nnc(-c2ccccc2)o1 | · | · | 26% | · | ? | ·
Cc1nn(C)c(C)c1S(=O)(=O)N1CCC(C(=O)Nc2ccc3c(c2)OCCO3)CC1 | 11% | 0% | 1% | 18µM* | 15µM* | 20%
COc1ccc(/C=C/C(=O)OCC(=O)Nc2ccc(Cl)c(S(=O)(=O)N(C)C)c2)cc1OC | -5% | 2% | -1% | 9% | 24µM* | -2%
COc1ccc(C(=O)Cn2c(=O)n3nc(CCn4nc(C)cc4C)nc3c3cc(OC)c(OC)cc32)cc1 | · | · | · | · | 1% | ·
CCO[P@]1(=O)OC[C@@H]2O[C@H](n3cnc4c(N)ncnc43)[C@H](O)[C@@H]2O1 | · | -3%[7.66 µM] | -4%[9.22 µM] | · | · | ·
Cc1ccc(/C=C/C(=O)N2CCC(Cc3ccccc3)CC2)cc1 | 0% | -5% | -8%[1.84 µM] | -1% | 21µM* | -5%
O=C(NC12CC3CC(CC(C3)C1)C2)c1ccco1 | 2% | · | · | -5% | -9% | 0%
CCc1ccc(S(=O)(=O)Nc2ccc(-c3ccc4nnc(C)n4n3)cc2)s1 | -4% | · | · | 23µM* | 18% | -3%
CCOC(=O)c1nn(-c2ccc(C)c(C)c2)cc1O | ? | -7% | 0% | 6.5µM* | 4.3µM* | 15%
CC(C(=O)NCc1ccccc1F)n1ccc2cc(S(=O)(=O)N3CCCC3)ccc21 (configuration not stated) | · | · | · | · | -1% | ·
CC(=O)c1ccc(NC(=O)Nc2nnc(N3CCCC(C)C3)s2)cc1 (configuration not stated) | · | · | · | · | -6% | ·
Cc1ccsc1/C=N/NC(=O)c1ccc2c(c1)OCCO2 | 0.63µM* | · | · | 1.6µM* | 0.95µM* | 0.35µM*
